Assay results as given in the supplement of paper PMC10849652.
Of roughly 7,900 targets only a part is listed; those with a hit were picked by preference. About 0.6% of all pairs of compound and target were hits.

Key:
Test in all cases: log2 fold change, soluble protein after heating vs DMSO (PISA); higher = thermal stabilisation; K562 cells, 10 uM, 30 min; active = over 0.2 and 3.5 SD of the protein, either way, in both replicates (recomputed)
bafetinib = compound: Cc1ccc(NC(=O)c2ccc(CN3CC[C@H](N(C)C)C3)c(C(F)(F)F)c2)cc1Nc1nccc(-c2cncnc2)n1 [bafetinib]
Summary of the method: (§1)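 Aliquots of K562 cells (2×10^6 cells/mL) treated with 10 μM compound for 30 min were heated for 3 min over 48°C-58°C. After pooling and extraction in PBS with 0.5% NP-40 at 4°C, soluble protein from a 21,000xg, 90 min spin was quantified by TMTpro 16plex LC-MS/MS with channel sums equalised. Thermal stability is expressed against control samples, from duplicates, as a log2 fold change.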

[1] = compound: Cc1cccc(CC(=O)N2CCc3c2ccc(-c2cn(C)c4ncnc(N)c24)c3F)n1
Summary of the method: as §1

mubritinib = compound: FC(F)(F)c1ccc(/C=C/c2nc(COc3ccc(CCCCn4ccnn4)cc3)co2)cc1 [mubritinib]
Summary of the method: as §1

[2] = compound: NC(=O)Nc1cc(-c2cccc(F)c2)sc1C(=O)N[C@H]1CCCNC1
Summary of the method: as §1

[3] = compound: NC1(c2ccc(-c3nc4ccn5c(=O)[nH]nc5c4cc3-c3ccccc3)cc2)CCC1
Summary of the method: as §1

entinostat = compound: Nc1ccccc1NC(=O)c1ccc(CNC(=O)OCc2cccnc2)cc1 [entinostat]
Summary of the method: as §1

vorinostat = compound: O=C(CCCCCCC(=O)Nc1ccccc1)NO [vorinostat]
Summary of the method: as §1

silmitasertib = compound: O=C(O)c1ccc2c(c1)nc(Nc1cccc(Cl)c1)c1ccncc12 [silmitasertib]
Summary of the method: as §1

[4] = compound: O=C1NC(=O)C(c2cnc3ccccn23)=C1c1cn2c3c(cc(F)cc13)CN(C(=O)N1CCCCC1)CC2
Summary of the method: as §1

dasatinib = compound: Cc1nc(Nc2ncc(C(=O)Nc3c(C)cccc3Cl)s2)cc(N2CCN(CCO)CC2)n1 [dasatinib]
Summary of the method: as §1

[5] = compound: Cn1cc(-c2ccc3c(c2)CCN3C(=O)Cc2cccc(C(F)(F)F)c2)c2c(N)ncnc21
Summary of the method: as §1

[6] = compound: NC(=O)c1cnc(N[C@@H]2CCCC[C@@H]2N)nc1Nc1cccc(-n2nccn2)c1
Summary of the method: as §1

[7] = compound: NCC(=O)Nc1ccc(-n2nc(C(F)(F)F)cc2-c2ccc3c(ccc4ccccc43)c2)cc1
Summary of the method: as §1

nilotinib = compound: Cc1cn(-c2cc(NC(=O)c3ccc(C)c(Nc4nccc(-c5cccnc5)n4)c3)cc(C(F)(F)F)c2)cn1 [nilotinib]
Summary of the method: as §1

[8] = compound: Cc1nc(Nc2n[nH]c3c2CN(C(=O)N[C@H](CN(C)C)c2ccccc2)C3(C)C)c2sccc2n1
Summary of the method: as §1

[9] = compound: Cc1ncc(-c2ccnc(Nc3ccc(S(C)(=O)=O)cc3)n2)n1C(C)C
Summary of the method: as §1

citarinostat = compound: O=C(CCCCCCNC(=O)c1cnc(N(c2ccccc2)c2ccccc2Cl)nc1)NO [citarinostat]
Summary of the method: as §1

[10] = compound: c1cc(OCCN2CCCCC2)cc(-c2n[nH]c3ccc(-c4nnc[nH]4)cc23)c1
Summary of the method: as §1

tipifarnib = compound: Cn1cncc1[C@@](N)(c1ccc(Cl)cc1)c1ccc2c(c1)c(-c1cccc(Cl)c1)cc(=O)n2C [tipifarnib]
Summary of the method: as §1

[11] = compound: Cn1cc(-c2ccc3nnc(C(F)(F)c4ccc5ncccc5c4)n3n2)cn1
Summary of the method: as §1

Measured: log2 fold change

TOM1 (UniProt O60784)
Sequence of UniProt O60784 (O60784 whole entry, looked up): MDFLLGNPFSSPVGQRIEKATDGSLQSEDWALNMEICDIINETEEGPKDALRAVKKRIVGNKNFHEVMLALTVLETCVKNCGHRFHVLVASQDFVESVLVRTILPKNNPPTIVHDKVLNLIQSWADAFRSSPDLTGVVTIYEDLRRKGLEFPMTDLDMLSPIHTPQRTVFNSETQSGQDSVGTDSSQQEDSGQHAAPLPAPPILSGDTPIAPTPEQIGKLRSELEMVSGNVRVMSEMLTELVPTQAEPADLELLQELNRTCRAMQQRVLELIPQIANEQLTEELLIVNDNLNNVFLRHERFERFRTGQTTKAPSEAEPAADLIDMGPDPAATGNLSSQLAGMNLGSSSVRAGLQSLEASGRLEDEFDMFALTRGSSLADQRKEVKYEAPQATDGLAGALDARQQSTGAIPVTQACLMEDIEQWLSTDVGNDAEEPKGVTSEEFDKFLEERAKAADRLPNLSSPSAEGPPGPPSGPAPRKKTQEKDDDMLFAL
inactive: bafetinib -0.288 | [1] -0.105 | mubritinib -0.222 | [2] 0.044 | [3] -0.176 | entinostat 0.062 | vorinostat 0.048 | silmitasertib 0.017 | [4] -0.077

WARS1 (UniProt G3V227)
inactive: bafetinib 0 | dasatinib -0.164 | [5] -0.42 | [6] 0.045 | [7] -0.115 | [4] -0.084

U2AF1L5 (UniProt P0DN76)
inactive: bafetinib 0.047 | nilotinib 0.025 | [8] -0.669 | dasatinib -0.017 | [9] -0.108 | mubritinib 0.173 | [6] 0.047 | [3] 0.07 | [7] -0.295 | citarinostat -0.28 | silmitasertib -0.024 | [10] -0.146

WDR46, A0A0G2JJL1
inactive: bafetinib 0.339 | nilotinib -0.094 | [8] 0.202 | dasatinib 0.381 | [9] 0.105 | tipifarnib 0.171 | mubritinib -0.051 | [2] 0.222 | [3] 0.515 | [7] 0.146 | entinostat -0.113 | citarinostat -0.163 | silmitasertib 0.247 | [4] 0.284 | [10] 0.013

TOM1L2 (UniProt Q6ZVM7)
Sequence of UniProt Q6ZVM7 (Q6ZVM7 whole entry, looked up): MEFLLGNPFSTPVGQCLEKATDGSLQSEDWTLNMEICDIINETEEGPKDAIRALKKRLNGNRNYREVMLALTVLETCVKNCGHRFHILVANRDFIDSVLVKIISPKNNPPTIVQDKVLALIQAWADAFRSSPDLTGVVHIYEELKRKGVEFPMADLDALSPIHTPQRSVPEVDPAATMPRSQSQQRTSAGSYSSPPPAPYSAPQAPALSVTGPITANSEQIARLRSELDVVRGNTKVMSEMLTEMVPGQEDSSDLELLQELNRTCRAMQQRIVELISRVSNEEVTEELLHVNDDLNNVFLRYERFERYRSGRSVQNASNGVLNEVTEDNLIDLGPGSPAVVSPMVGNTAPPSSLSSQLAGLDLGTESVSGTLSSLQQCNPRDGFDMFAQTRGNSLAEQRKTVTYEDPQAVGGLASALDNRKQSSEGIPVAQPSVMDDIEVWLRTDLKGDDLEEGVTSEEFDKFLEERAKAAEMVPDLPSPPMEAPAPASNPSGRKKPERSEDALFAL
inactive: nilotinib -0.047 | [8] -0.127 | dasatinib -0.091 | [9] -0.125 | [5] 0.028 | [2] 0.089 | [6] -0.136 | [7] -0.098 | entinostat 0.036 | [4] -0.043

WDR75 (UniProt Q8IWA0)
Sequence of UniProt Q8IWA0 (Q8IWA0 whole entry, looked up): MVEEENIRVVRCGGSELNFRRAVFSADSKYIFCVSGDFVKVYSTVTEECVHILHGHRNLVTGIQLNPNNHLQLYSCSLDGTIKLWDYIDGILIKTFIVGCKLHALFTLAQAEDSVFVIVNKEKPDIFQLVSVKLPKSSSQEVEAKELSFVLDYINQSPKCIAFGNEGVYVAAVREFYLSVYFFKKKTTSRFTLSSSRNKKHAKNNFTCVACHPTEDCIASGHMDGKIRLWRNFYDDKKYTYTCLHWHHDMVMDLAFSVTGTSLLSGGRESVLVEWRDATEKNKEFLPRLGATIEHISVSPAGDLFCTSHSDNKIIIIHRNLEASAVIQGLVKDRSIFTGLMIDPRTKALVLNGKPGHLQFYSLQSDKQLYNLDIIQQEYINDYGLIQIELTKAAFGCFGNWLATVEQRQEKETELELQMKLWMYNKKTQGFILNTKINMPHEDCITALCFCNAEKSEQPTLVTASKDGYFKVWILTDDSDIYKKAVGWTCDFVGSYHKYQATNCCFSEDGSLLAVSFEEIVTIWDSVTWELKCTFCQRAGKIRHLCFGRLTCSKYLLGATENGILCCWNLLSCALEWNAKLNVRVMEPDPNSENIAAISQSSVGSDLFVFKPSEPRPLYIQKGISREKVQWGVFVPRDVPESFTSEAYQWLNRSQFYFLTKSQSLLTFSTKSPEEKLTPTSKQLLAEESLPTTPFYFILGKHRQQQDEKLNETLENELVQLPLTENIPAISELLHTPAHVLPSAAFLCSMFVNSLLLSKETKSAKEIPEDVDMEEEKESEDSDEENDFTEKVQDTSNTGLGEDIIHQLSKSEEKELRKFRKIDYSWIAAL
inactive: bafetinib 0.019 | nilotinib -0.214 | [8] 0.041 | dasatinib 0.085 | [9] 0.109 | [5] -0.252 | [11] -0.045 | tipifarnib -0.021 | mubritinib -0.329 | [6] -0.004 | [3] 0.173 | [7] -0.125 | silmitasertib 0.086 | [4] 0.17

UFM1 (UniProt P61960)
Sequence of UniProt P61960 (P61960 whole entry, looked up): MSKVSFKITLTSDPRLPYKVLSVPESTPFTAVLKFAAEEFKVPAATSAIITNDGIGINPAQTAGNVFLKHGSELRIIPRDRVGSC
inactive: bafetinib 0.045 | nilotinib -0.011 | [8] 0.025 | dasatinib -0.012 | [9] 0.026 | [5] 0.008 | [11] 0.007 | tipifarnib -0.061 | mubritinib 0.087 | [2] 0.045 | [6] -0.135 | [3] -0.073 | [7] -0.056 | entinostat 0.004 | citarinostat 0.056 | silmitasertib -0.033 | [4] -0.083 | [10] 0.015

TXNRD1 isoform 7 (UniProt Q16881)
Sequence of UniProt Q16881 (Q16881 whole entry, looked up): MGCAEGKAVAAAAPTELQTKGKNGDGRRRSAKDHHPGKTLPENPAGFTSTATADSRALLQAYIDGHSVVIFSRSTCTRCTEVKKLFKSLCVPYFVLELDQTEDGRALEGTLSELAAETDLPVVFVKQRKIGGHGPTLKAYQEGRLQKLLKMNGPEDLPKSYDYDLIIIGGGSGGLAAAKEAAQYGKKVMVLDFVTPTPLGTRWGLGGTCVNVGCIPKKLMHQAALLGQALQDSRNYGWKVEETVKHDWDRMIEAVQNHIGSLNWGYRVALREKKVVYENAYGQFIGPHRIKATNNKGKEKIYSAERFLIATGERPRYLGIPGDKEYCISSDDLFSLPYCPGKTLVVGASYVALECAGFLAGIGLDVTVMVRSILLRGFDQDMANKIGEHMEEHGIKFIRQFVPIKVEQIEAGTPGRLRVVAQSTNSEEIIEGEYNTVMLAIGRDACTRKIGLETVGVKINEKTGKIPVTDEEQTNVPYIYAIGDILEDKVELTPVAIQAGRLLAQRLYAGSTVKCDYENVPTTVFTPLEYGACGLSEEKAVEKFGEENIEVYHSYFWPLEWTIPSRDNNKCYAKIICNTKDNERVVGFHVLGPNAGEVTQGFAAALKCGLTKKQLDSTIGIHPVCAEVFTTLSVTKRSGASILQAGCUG
inactive: bafetinib -0.124 | [1] 0.001 | dasatinib -0.052 | tipifarnib -0.051 | [2] -0.083 | [7] -0.214 | entinostat 0.065 | vorinostat 0.21 | citarinostat -0.171 | [4] -0.227 | [10] 0.171

TTI2 (UniProt Q6NXR4)
Sequence of UniProt Q6NXR4 (Q6NXR4 whole entry, looked up): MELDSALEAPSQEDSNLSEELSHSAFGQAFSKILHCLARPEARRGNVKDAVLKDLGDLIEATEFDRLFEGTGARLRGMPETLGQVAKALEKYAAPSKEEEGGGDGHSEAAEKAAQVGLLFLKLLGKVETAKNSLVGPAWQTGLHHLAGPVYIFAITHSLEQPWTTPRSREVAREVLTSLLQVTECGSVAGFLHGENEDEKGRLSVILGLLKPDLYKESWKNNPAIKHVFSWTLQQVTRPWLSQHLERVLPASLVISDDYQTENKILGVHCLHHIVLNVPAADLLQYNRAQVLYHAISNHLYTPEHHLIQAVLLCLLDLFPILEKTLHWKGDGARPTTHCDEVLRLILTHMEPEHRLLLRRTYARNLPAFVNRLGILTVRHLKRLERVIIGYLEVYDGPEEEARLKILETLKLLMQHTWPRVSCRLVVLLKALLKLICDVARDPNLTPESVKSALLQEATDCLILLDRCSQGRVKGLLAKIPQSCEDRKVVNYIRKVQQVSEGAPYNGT
inactive: bafetinib 0.06 | nilotinib -0.028 | [8] -0.068 | dasatinib -0.005 | [9] 0.077 | [5] -0.017 | [11] -0.007 | tipifarnib -0.059 | mubritinib -0.063 | [2] 0.024 | [6] -0.038 | [3] 0.016 | [7] -0.074 | entinostat -0.004 | citarinostat -0.035 | silmitasertib -0.047 | [4] 0.059 | [10] -0.023

WDR4 isoform 3 (UniProt P57081)
Sequence of UniProt P57081 (P57081 whole entry, looked up): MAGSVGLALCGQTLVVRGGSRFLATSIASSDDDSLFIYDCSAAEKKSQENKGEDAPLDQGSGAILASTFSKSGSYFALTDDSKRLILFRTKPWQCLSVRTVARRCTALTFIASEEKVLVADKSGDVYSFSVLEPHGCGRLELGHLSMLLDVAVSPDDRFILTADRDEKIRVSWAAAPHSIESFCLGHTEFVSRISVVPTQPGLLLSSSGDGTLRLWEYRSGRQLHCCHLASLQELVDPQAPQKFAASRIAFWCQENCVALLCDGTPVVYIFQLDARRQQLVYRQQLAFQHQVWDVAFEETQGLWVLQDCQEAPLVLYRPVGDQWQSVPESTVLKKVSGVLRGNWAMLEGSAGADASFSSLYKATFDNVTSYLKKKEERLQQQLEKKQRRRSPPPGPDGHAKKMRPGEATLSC
inactive: bafetinib 0.125 | [1] 0.057 | [2] -0.103 | entinostat -0.02 | vorinostat -0.118 | [4] -0.135

WARS1 (UniProt G3V5U1)
inactive: bafetinib -0.569 | mubritinib -0.161 | [2] -0.609 | [3] -0.142 | entinostat -0.218 | citarinostat -0.608 | silmitasertib 0.297 | [4] -0.761 | [10] -0.083

UBE3B (UniProt Q7Z3V4)
Sequence of UniProt Q7Z3V4 (Q7Z3V4 whole entry, looked up): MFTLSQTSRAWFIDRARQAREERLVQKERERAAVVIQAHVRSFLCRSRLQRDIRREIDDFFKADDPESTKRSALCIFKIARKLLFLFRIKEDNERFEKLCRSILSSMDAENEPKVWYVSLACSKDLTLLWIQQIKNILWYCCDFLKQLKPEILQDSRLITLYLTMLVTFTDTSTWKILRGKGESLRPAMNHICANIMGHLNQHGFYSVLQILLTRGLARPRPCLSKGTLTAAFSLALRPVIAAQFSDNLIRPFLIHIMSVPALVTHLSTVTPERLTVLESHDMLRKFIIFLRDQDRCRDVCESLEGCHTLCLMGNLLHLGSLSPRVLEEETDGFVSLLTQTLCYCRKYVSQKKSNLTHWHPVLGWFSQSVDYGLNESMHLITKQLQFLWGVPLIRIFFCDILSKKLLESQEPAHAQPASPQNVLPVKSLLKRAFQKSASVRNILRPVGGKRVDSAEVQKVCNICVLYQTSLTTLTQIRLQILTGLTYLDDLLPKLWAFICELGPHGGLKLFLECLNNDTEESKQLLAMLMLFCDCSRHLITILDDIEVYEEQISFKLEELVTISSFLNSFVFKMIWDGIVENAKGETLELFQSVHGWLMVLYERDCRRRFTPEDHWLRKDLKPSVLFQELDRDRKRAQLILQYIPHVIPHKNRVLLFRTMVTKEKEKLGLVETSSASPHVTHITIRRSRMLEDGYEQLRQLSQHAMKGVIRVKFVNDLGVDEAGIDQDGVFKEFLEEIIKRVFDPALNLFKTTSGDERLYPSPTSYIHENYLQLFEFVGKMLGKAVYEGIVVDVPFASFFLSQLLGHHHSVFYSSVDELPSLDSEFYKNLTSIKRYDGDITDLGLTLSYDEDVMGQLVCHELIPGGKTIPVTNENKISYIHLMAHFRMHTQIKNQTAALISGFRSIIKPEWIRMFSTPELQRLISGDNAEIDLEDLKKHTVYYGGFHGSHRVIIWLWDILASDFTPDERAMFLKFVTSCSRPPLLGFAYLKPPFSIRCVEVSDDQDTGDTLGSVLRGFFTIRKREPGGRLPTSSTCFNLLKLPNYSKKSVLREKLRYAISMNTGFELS
inactive: bafetinib -0.134 | nilotinib 0.072 | [8] 0.03 | dasatinib -0.028 | [9] 0.116 | [5] -0.062 | [11] 0.103 | tipifarnib -0.112 | [2] 0.034 | [6] -0.043 | entinostat -0.046 | [4] -0.037

UBA52 (UniProt P62987)
inactive: bafetinib 0.285 | [1] -0.001 | [5] -0.343 | [11] -0.16 | tipifarnib 0.247 | mubritinib -0.115 | [2] 0.067 | [6] 0.158 | [3] 0.366 | [7] 0.178 | entinostat 0 | vorinostat 0.029 | citarinostat -0.112 | silmitasertib 0.158 | [4] 0.246 | [10] -0.216
